# This is a sample that favours compounds with a hit; in the whole collection about 8% have one here.
# KB-3-1 cytotox = kills parental KB-3-1 adenocarcinoma cells | KB-3-1 viability, CellTiter-Glo ATP luminescence, 72 h | Potency, µM (highest dose often 46.1 µM), usual class: cytotoxic | 400,000 compounds, 1.4% hits | AID 1347075; also: % is scaled to controls: 0 for no effect and ±100 for the full control effect; nearly all actives have a fitted effect of over 60% in size
#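 Cells are dispensed, compounds pinned in, plates held at 37 °C for 72 h, then CellTiter-Glo is added and luminescence read after 10 minutes. Cell line: parental KB-3-1 in phenol-red-free DMEM, 10% FBS.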
# SW480 rerep = induces DNA re-replication in SW480 colon adenocarcinoma cells. Potency, µM (highest dose often 46.1 µM), for the others: top-dose re-replication activation, usual class: activators. 340,000 compounds, 1.8% hits. SW480 DNA re-replication, Hoechst DNA content imaging, 48 h; also: % of control where 0% means no effect; nearly all actives have a fitted effect of over 55% in size
#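 Image-based read-out: total Hoechst fluorescence of nuclei (405 nm excitation, 500-530 nm emission), with hits raising the fraction of high-intensity nuclei. SW480 colon cells incubated 48 hr with compounds at 37 C.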
# KB-V1 MDR tox = KB-V1 MDR subline cytotoxicity; KB-V1 MDR cells viability, CellTiter-Glo, 72 h; Potency, µM (titrated, usually from 46.1 µM), usual class: cytotoxic; 400,000 compounds, 3.4% hits; also: % is scaled to controls: 0 for no effect and ±100 for the full control effect; nearly all actives have a fitted effect of over 60% in size
#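 Readout: CellTiter-Glo luminescence, 10 min after addition. Cells: KB-V1 MDR subline, 72 h at 37 degrees C with compound. Analysis: corrected, normalized data fitted to concentration-effect curves.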
# HT1080 IDH1KD tx = HT-1080 IDH1 knockdown cell toxicity (counter line); HT-1080 IDH1 knockdown viability, ATP luminescence, 48 h; Potency, µM (highest dose often 46.1 µM), without a hit: at the highest dose activity, negative = toxicity, most hits filed as cytotoxic; 360,000 compounds, 2% hits;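 also: 0% = DMSO wells and -100% = cell-free medium wells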
#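 In this qHTS, HT-1080 cells depleted of IDH1 are exposed for 48 h at 37 °C to compound titrations. Toxicity is scored from CellTiter-Glo luminescence, with DMSO as full viability and medium alone as none.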
# MCF10A rerep = induces DNA re-replication in MCF 10a normal breast cells; MCF 10A DNA re-replication, Hoechst nuclear intensity, 48 h; Potency, µM (titrated, usually from 46.1 µM), for the others: at the top dose activity, positive = re-replication, hits mostly activators; 350,000 compounds, 2.9% hits; AID 624296; also: % of control where 0% means no effect; nearly all actives have a fitted effect of over 50% in size
# HT1080-NT tox = kills 2HG-producing HT-1080-NT fibrosarcoma cells | HT-1080-NT fibrosarcoma viability, CellTiter-Glo ATP luminescence, 48 h | Potency, µM (series often up to 46.1 µM), for the others: at the top dose activity, negative = less viability, most hits filed as cytotoxic | 360,000 compounds, 1.6% hits;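 also: NT is the 2HG producing partner of a matched IDH1 knockdown line; 0% = DMSO-treated cells and -100% = media-only wells without cells; nearly all actives have a fitted effect of over 55% in size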
#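 Viability by CellTiter-Glo luminescence after 48 h compound exposure at 37C of HT-1080-NT cells (750/well, RPMI, 5% FBS). % activity scaled between DMSO wells and medium-only wells, then curve-fitted and categorized by curve class.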
# * = called active by the depositor; i = inactive; ? = inconclusive; . = no result shown; ! = a repeat was not active; [ ] = dose if it differs, or a comment. Calls follow the shape of the dose curve; as a rule, active = well fitted curve in the direction sought with a large enough effect; inconclusive = small, poorly fitted or top-dose-only effect, or another doubt; inactive = no such curve, though single readings can be large; an effect the other way counts as inactive or inconclusive. Potency is read from the fitted curve at half-maximal effect.
SMILES,KB-3-1 cytotox,SW480 rerep,KB-V1 MDR tox,HT1080 IDH1KD tx,MCF10A rerep,HT1080-NT tox
Cc1cc(=O)oc2cc3c(cc12)OCCO3,i,-0.4%,i,14.7%,11.6%,15.1%
COc1ccc(S[C@@H](CCN2CC[C@H](NC(=O)OCc3ccccc3)CCC2=O)c2ccccc2)cc1,13µM*!,?,?,?,?,?
COc1ccc(CCNC(=O)C(C)n2nc(C)c3sc4ccccc4c3c2=O)cc1OC (stereo not given),i,.,i,.,.,.
CCOC(=O)c1c(NC(N)=O)sc(C)c1C,i,-21.6%,?,4.3%,2.7%,0.1%
COc1ccc(Cn2nnnc2C(c2cccs2)N2CCSCC2)cc1 (stereo not given),i,0.5%,i,-2.0%,-1.4%,6.4%
CCc1c(-c2ccccc2OC)ncn1Cc1cccc(-c2ccccc2)c1,13µM*,.,?,8.2µM*,.,14.6µM*
Cc1[nH]c2ccccc2c1C(c1ccccn1)N1CCC(C)CC1 (stereo not given),18.4µM*,15.2%,?,7.5%,19.1%,2.9%
CCOC(=O)c1[nH]c2c(c1C)C(=O)CC(c1ccco1)C2 (stereo not given),i,0.184µM*,i,0.92µM*,9.2µM*,1.03µM*
Cc1[nH]c2ccccc2c1C(c1ccccn1)N1CCCC1 (stereo not given),i,-6.2%,i,6.0%,13.8%,7.8%
COc1ccccc1CNC(=O)CC1N=C2c3ccccc3N=C(SCC(=O)Nc3ccc(F)cc3)N2C1=O (stereo not given),i,.,i,.,.,.
COC(=O)C(C)NC(=O)N1CCN(c2nnc(C)c3c(C)n(-c4ccc(Cl)cc4)nc23)CC1 (stereo not given),i,.,i,.,.,.
COc1cc(OC)c(NC(=O)C2CCN(S(=O)(=O)c3ccc4c(c3)oc(=O)n4C)CC2)cc1Cl,i,.,?,.,.,.
COc1ccc(NS(=O)(=O)c2cc(OC)ccc2OC)cc1,i,-5.6%,i,-3.1%,0.7%,7.4%
Cc1ccccc1-n1c(SCC(=O)NCC2CCCO2)nnc1-c1ccncc1 (stereo not given),i,-0.6%,i,14.1%,3.0%,3.2%
Cc1cccc(CNC(=O)C2CCN(S(=O)(=O)c3cccc4nonc34)CC2)c1,i,.,i,.,.,.
COc1ccccc1NC(=O)c1cc2n(n1)C(C(F)(F)F)CC(c1ccc3c(c1)OCO3)N2 (stereo not given),i,-1.7%,i,-12.3%,?,-12.1%
COc1cc(C2c3cc4c(cc3OC(NCc3ccccc3)C2C)OCO4)cc(OC)c1OC (stereo not given),0.581µM*,4.61µM*,?,1.16µM*,1.64µM*,1.64µM*
Cc1c(C(=O)Nc2ccc(S(=O)(=O)N(C)C3CCN(C)CC3)cc2)oc2ccccc12,i,?,20.6µM*,-10.6%,?,-10.2%
N#CC(=Cc1ccncc1)c1ccccc1,?,-4.2%,13µM*,10.6%,10.6%,11.0%
CC(O)(CS(=O)(=O)Cc1ccccc1)C(=O)Nc1cccc(C(F)(F)F)c1 (stereo not given),i,-19.9%,14.6µM*,?,17.7%,24.1%
Cc1ccc(NC2=C(N3CCOCC3)C(=O)c3ccccc3C2=O)cc1,i,1.2%,?,?,0.6%,?
CCN(CC)c1ccc(S(=O)(=O)N2CCOCC2)cc1NC(=O)Cn1nc(C)c([N+](=O)[O-])c1C,i,-10.7%,i,1.2%,-1.2%,-1.1%
CCCN1CCCc2cc(CN(CCCN3CCOCC3)C(=O)Nc3ccc(CC)cc3)ccc21,i,.,i,.,.,.
Cc1ccc(Cn2nnc(C(=O)Nc3cccc(C)c3C)c2N)cc1,i,-4.2%,14.6µM*,-18.5%,1.8%,-10.3%
Cn1cnc([N+](=O)[O-])c1Sc1nc(N)nc2c1ncn2C1OC(CO)C(O)C1O (stereo not given),?,5.8µM*,1.16µM*,1.3µM*,2.06µM*,1.3µM*
SMILES,KB-3-1 cytotox,SW480 rerep,KB-V1 MDR tox,HT1080 IDH1KD tx,MCF10A rerep,HT1080-NT tox
O=C(NC(CSCc1ccccc1)C(=O)N/N=C/c1ccc(O)cc1O)c1ccc([N+](=O)[O-])cc1 (stereo not given),?,?,i,0.891µM*,14.4%,2.82µM*
CCCN(CCC)CCNC(=O)c1cc2c(-c3ccc(Cl)cc3)nn(C)c2s1,16.4µM*,?,i,-14.5%,?,-17.9%
CC(=O)Nc1cccc(-c2ccnc3c2CC(C(=O)NCCC(F)(F)F)O3)c1 (stereo not given),?,.,i,20.6µM*,.,?
CCOc1ccc(CCNC(=O)c2ccc3[nH]c(C)c(C)c3c2)cc1,i,.,i,.,.,.
CC(Oc1ccccc1)C(=O)N(CCC1=CCCCC1)c1c(N)n(Cc2ccccc2)c(=O)[nH]c1=O (stereo not given),i,?,i,?,?,23.1µM*
COc1ccccc1-c1nc(S(=O)(=O)c2ccccc2)c(N2CCC(C)CC2)o1,i,.,i,.,.,.
COc1ccc(C(=O)Nc2nc(-c3nnn(-c4ccc(C(C)C)cc4)c3C)ns2)cc1,i,.,?,.,.,.
Cc1nn(CC(=O)Nc2ccc3c(c2)CCC3)c(C)c1[N+](=O)[O-],i,0.8%,18.4µM*,-4.8%,-2.1%,-3.9%
COc1ccc(CN2CC(=O)N(c3ccc(C)cc3)C2=S)cc1OC,i,3.4%,i,-8.1%,1.6%,-5.9%
O=C(CC(c1cccs1)N1Cc2ccccc2C1=O)Nc1cccc(F)c1 (stereo not given),i,.,?,.,.,.
[O]=[Bi][O]C(=O)[O][Bi]=[O],.,-2.6%,.,.,-0.4%,.
O=C(O)CSc1cc(C(=O)c2ccccc2O)cn2c(=O)c3c(-c4ccccc4)csc3nc12,i,?,i,-9.6%,5.17µM*,0.4%
O=C(Cn1nnc2ccccc21)OCc1ccccc1,i,-2.2%,i,-1.2%,0.651µM*,5.1%
CC(Nc1ccc(-c2nc(-c3ccncc3)no2)cc1[N+](=O)[O-])c1ccccc1 (stereo not given),i,.,i,.,.,.
CC(C)c1ccc(NC(=O)c2ccc(NS(C)(=O)=O)cc2)cc1,i,5.4%,i,-24.6%,9.2µM*,?

# Assay outcomes (PubChem BioAssay)
